Calls of active or inactive are those of the source. No rule for the calls is given here.
Assay: V-ATPase proton transport modulators in yeast, dose response, S. cerevisiae, pHLuorin, powder set 4 (AID 652071)
Details: S. cerevisiae pHLuorin cytosolic pH fluorescence; series mostly up to 100 µM; response change, sign ambiguous: at the top concentration

Response change, sign ambiguous, inactive:
CN1CCN(c2ccccc2NC(=O)c2cccc(CS(C)(=O)=O)c2)CC1 -10.9%
COCc1cccc(C(=O)Nc2ccccc2N2CCCCC2)c1 -22.1%
CC(=O)N1CCN(c2ccccc2NC(=O)c2ccc(C)o2)CC1 14.7%
COCc1cccc(C(=O)Nc2ccccc2N2CCN(C)CC2)c1 6.5%
CN(C)Cc1cccc(C(=O)Nc2ccccc2N2CCN(C)CC2)c1 3.21%
CC(=O)N1CCN(c2ccccc2NC(=O)c2ccc(C(C)(C)C)o2)CC1 -2.35%
O=C(Nc1ccccc1N1CCCCC1)c1cccc(C(F)(F)F)c1 -0.38%
CN1CCN(c2ccccc2NC(=O)c2cccc(C(N)=O)c2)CC1 -19.6%
Nc1cncc(C(=O)Nc2ccccc2N2CCCCC2)n1 4.83%
Cc1cncc(C(=O)Nc2ccccc2N2CCN(C)CC2)n1 -10.2%
O=C(Nc1ccccc1N1CCCCC1)c1cc(Cl)ccn1 -24.7%
CC(=O)N1CCN(c2ccccc2NC(=O)c2cccc(C#N)c2)CC1 -35.1%
CN1CCN(c2ccccc2NC(=O)c2ccc(S(C)(=O)=O)o2)CC1 -3.21%
CC(=O)N1CCN(c2ccccc2NC(=O)c2cccc(S(C)(=O)=O)c2)CC1 20.5%
CC(=O)N1CCN(c2ccccc2NC(=O)c2cccc(C(=O)N(C)C)c2)CC1 24.7%
N#CCc1cccc(C(=O)Nc2ccccc2N2CCOCC2)c1 12%
Cc1ccnc(C(=O)Nc2ccccc2N2CCN(C)CC2)c1 -9.84%
CN1CCN(c2ccccc2NC(=O)c2cc(Cl)ccn2)CC1 12.5%
O=C(Nc1ccccc1N1CCOCC1)c1occc1-c1ccccc1 -14.3%
CS(=O)(=O)c1cccc(C(=O)Nc2ccccc2N2CCOCC2)c1 17.9%
CN(C)Cc1ccc(C(=O)Nc2ccccc2N2CCCCC2)o1 -16.9%
CC(=O)N1CCN(c2ccccc2NC(=O)c2cc(Cl)ccn2)CC1 5.48%
CN1CCN(c2ccccc2NC(=O)c2ccc(-c3ccccc3)o2)CC1 76.2%
Cc1ccnc(C(=O)Nc2ccccc2N2CCCCC2)c1 -34.3%
CC(=O)N1CCN(c2ccccc2NC(=O)c2cncc(N)n2)CC1 13.1%
O=C(Nc1ccccc1N1CCCCC1)c1cccc(Cl)n1 -40.8%
CN1CCN(c2ccccc2NC(=O)c2ccc(C(F)(F)F)o2)CC1 -7.3%
CC(=O)N1CCN(c2ccccc2NC(=O)c2ccc(C(F)(F)F)o2)CC1 4.7%
CC(=O)N1CCN(c2ccccc2NC(=O)c2ccc(Cl)o2)CC1 -3.95%
CC(=O)N1CCN(c2ccccc2NC(=O)c2cc(C)ccn2)CC1 32.1%
O=C(Nc1ccccc1N1CCCCC1)c1ccc(Br)o1 -17.4%
CN1CCN(c2ccccc2NC(=O)c2cccc(C(F)(F)F)c2)CC1 -1.46%
CC(=O)N1CCN(c2ccccc2NC(=O)c2cccc(CN(C)C)c2)CC1 11.7%
CS(=O)(=O)c1ccc(C(=O)Nc2ccccc2N2CCCCC2)o1 -5.92%

Reference: PubChem BioAssay AID652071 (NMMLSC, 2013)
